Measurements: the supplement of paper PMC3334620
Over roughly 33,000 sequences, “E-score (-0.5 to 0.5)” has its median near -0.021; the highest 2% begin near 0.32. The sample as a whole holds a higher share of the highest values than the screen did.

Target: T1, Zap1 (UniProt P47043)
T1 sequence: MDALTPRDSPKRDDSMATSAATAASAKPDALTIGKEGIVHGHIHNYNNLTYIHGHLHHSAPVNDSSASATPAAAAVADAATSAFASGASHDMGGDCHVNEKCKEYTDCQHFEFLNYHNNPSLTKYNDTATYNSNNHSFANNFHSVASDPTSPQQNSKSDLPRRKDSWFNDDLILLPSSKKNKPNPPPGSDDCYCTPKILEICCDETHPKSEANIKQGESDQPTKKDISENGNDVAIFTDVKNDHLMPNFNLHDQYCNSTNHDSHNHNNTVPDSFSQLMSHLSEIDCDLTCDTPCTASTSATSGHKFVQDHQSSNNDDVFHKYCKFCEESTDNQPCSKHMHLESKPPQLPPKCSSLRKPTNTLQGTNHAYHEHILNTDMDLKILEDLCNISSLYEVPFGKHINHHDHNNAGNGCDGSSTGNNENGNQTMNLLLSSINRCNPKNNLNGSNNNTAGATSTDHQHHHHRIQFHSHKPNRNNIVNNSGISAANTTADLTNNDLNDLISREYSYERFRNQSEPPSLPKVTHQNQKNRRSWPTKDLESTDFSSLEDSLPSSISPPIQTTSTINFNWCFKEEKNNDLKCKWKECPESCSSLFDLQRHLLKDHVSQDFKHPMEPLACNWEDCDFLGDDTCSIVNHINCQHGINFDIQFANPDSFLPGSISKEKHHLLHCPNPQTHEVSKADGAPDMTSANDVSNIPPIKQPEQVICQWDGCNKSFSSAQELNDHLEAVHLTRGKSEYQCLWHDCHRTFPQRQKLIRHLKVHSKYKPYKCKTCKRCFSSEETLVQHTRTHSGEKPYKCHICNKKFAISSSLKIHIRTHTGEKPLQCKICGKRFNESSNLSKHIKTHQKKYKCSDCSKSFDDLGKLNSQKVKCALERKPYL
Test: PBM E-score (8-mer binding enrichment) (E-score (-0.5 to 0.5)); higher = stronger / more preferred TF binding
Details: protein concentration: 200 nM; construct: GST-full length
Method in brief: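 Masliner-normalised scans of fluorescent anti-GST signal were the basis for scoring. That signal came from GST-tagged yeast transcription factors applied at about 100-200 nM to double-stranded universal all-10-mer Agilent arrays on fresh or once-stripped slides. Each ungapped eight-base word, pooled with its reverse complement, received an E-score from the Universal PBM Analysis Suite.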

Sequence | PBM E-score
CCTTAACA | 0.116
GACCTTTA | 0.401
CGTTGCGA | -0.126
AAAGTGGA | -0.0378
GAGGGGTA | 0.245
TAACCGTA | 0.31
GTGACGCA | 0.0591
AGTGTGAA | -0.13
CTACGTAG | -0.0165
CCAATAGA | -0.224
AGTGATGA | -0.0675
AATAAGGA | -0.00733
GCACTGAA | -0.136
CGGCGTTA | 0.0618
AAAGGTAC | 0.426
TCCCTAAA | -0.0128
GGGTCATA | 0.432
AGGGGTTG | 0.337
ACCTATAC | 0.249
GAATGACA | -0.0394
GGCAAATA | -0.0519
AATACCCC | 0.237

Sequence | PBM E-score
GTTGAACA | -0.15
TTATATAA | 0.331
CAAGGCGC | -0.141
ACCTTATA | 0.339
AGATCGCT | -0.204
AGATGCGG | 0.0772
GCAAGATA | 0.0727
AGTTACTA | 0.129
ATGGTGAA | -0.0722
AACCTTGT | 0.229
CCAGAACA | -0.00016
CGGGTCAA | 0.163
AACCCTCC | 0.185
ACCCGGTC | -0.0272
AACCACTA | 0.369
ACCCTCGT | 0.358
ACCCTAAA | 0.416
CAAAGAGG | 0.0514
ACCTACCA | 0.126
CCGAGCAC | -0.0385
CGCTATCA | -0.078
CCTTTAAC | 0.352

Sequence | PBM E-score
ACTGCGCA | -0.0699
CAAGTGTC | -0.0245
TATCGATA | 0.285
GCGGGTAA | 0.106
GCAGGGGA | -0.177
CCAGGGCA | -0.123
GCTTAAAC | -0.0479
ACCCATTG | 0.166
GATGGTAA | 0.171
AGGTTATA | 0.469
CCCTAACC | 0.33
AAGGGTGG | 0.19
ATTAACTC | 0.0519
ACCCCTAC | 0.293
CCGGGGTC | 0.348
CCGGTTAA | 0.261
ACCCTACG | 0.361
CAGTTACC | 0.208
CTTGGTTC | 0.232
GGGTCACC | 0.438
ACCCTCTC | 0.121
ATGAGCAA | -0.0417

Sequence | PBM E-score
AGCGCATG | -0.227
AACCCAAA | 0.35
GACCCGAA | 0.175
CGCACAAC | 0.122
CCGGTACA | 0.149
AGTCTTAG | -0.182
AAGGGCGC | 0.0237
AACAACCC | 0.408
ACCCTGTA | 0.353
CAACCCCG | 0.211
ATCCAGTC | -0.137
GACTCGGA | -0.237
ATTGAATG | 0.113
GGGGTTCA | 0.0745
ACCTCGAT | 0.245
AAGAGATG | -0.16
GATGGTGA | -0.0368
ATGTTAAG | -0.0536
GAGTACCA | 0.247
ACGTCTGC | -0.272
